In the library only some 11% were active in any assay of this set; here they are far more common.
PNC inhibitor: High Content Assay for Compounds that inhibit the Assembly of the Perinucleolar Compartment; PC3M PTB-GFP, PNC prevalence imaging, 16 h; hits give low values; activity change (PNC), negative = inhibition, % at 10 µM; hit rate 3.1% among 140,000;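 active = readout at or below -70, meaning at least 70% loss of cells showing the perinucleolar compartment, a nuclear body marking cancer cells; inconclusive = readout between -30 and a set limit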
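Compounds are pinned in duplicate onto adhered PC3M cells stably expressing GFP-tagged PTB and incubated 16 h at 37 C. Cells are then fixed, nuclei stained with Hoechst, and PNC-positive cells counted.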
ALDH1A1 block: qHTS Assay for Inhibitors of Aldehyde Dehydrogenase 1 (ALDH1A1) | Aldehyde dehydrogenase 1A1 (Homo sapiens), P00352 | Purified ALDH1A1, NADH fluorescence, propionaldehyde substrate | Potency, µM (top dose mostly 75.3 µM), most hits filed as inhibitors | hit rate 7.3% among 220,000 | AID 1030, 2008
HPGD block: qHTS Assay for Inhibitors of HPGD (15-Hydroxyprostaglandin Dehydrogenase); purified HPGD, NADH fluorescence kinetic, PGE2 substrate; Potency, µM, hits mostly inhibitors; hit rate 4.3% among 150,000; AID 894, 2007
Target sequence (P15428 whole entry, looked up): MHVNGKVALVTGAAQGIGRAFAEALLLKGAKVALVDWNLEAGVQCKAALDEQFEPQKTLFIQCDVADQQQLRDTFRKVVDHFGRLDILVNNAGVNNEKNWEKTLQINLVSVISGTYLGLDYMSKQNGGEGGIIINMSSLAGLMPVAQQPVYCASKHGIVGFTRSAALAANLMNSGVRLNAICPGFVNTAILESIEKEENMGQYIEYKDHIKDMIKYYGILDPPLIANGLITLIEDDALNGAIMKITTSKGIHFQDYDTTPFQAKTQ
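NADH formation kinetics: reaction with 30 uM PGE2 and 1 mM NAD+ (final), 20 nM enzyme, Tris-HCl pH 8 with Tween 20, after 15 min compound preincubation at room temperature. Fluorescence change, last versus first of five reads.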
Large screens that a line does not name were inactive. Unless noted, calls come from the whole dose curve; as a rule, active = well fitted inhibition curve with a large enough effect (not every such curve was filed as active); inconclusive = small, poorly fitted or top-dose-only effect, or another doubt; inactive = no such curve, though single readings can be large or run the other way.

O=C(NCc1ccc(Cl)cc1)c1ccc(-c2ccccc2C(F)(F)F)o1	none
O=C(Nc1ccc(S(=O)(=O)N2CCOCC2)cc1)c1cccnc1	none (no result: PNC inhibitor, HPGD block)
Cc1cc(C)c(C(=O)COC(=O)c2cccc(S(=O)(=O)NCc3ccccc3)c2)cc1C	none
O=C(O)c1ccc2c(c1)OCCO2	none
CC(C)OC(=O)CSc1nnc(SCc2cccc3ccccc23)s1	ALDH1A1 block inconclusive
COC(=O)c1ccccc1NC(=S)N(Cc1ccc2c(c1)OCO2)Cc1cc2cccc(C)c2[nH]c1=O	none
CCCCC(=O)NC(Nc1nc(C2CC2)cs1)(C(=O)OCC)C(F)(F)F (stereo not drawn)	none
O=C(CSc1oc(-c2ccc(F)cc2)nc1S(=O)(=O)c1ccccc1)NCC1CCCO1 (stereo not drawn)	PNC inhibitor -119
Cc1ccccc1C(=O)NC(=S)Nc1ccc(S(=O)(=O)N2CCOCC2)cc1	PNC inhibitor inconclusive, ALDH1A1 block inconclusive
COCc1nnc(NC(=O)CCc2ccccc2)s1	PNC inhibitor inconclusive
COc1ccc(-c2[nH]n(-c3ccc([N+](=O)[O-])cc3)c(=O)c2C=NCc2ccccc2)cc1	PNC inhibitor inconclusive
O=c1ccc2cc3c([nH]c4ccc(Br)cc43)oc-2c1O	ALDH1A1 block 7.94µM, HPGD block 15.8µM
COCCCNC(=S)N1CCN(c2ccc([N+](=O)[O-])cc2)CC1	ALDH1A1 block 28µM
CCCC(C)NC(=O)c1ccc(C2SCC(=O)N2Cc2ccco2)cc1 (stereo not drawn)	ALDH1A1 block inconclusive
CCCOc1ccc(C(=O)Nc2ccc(C)cc2[N+](=O)[O-])cc1	none
Cc1cccc(Oc2nc3ccccn3c(=O)c2/C=C(\C#N)C(=O)NC2CCS(=O)(=O)C2)c1 (stereo not drawn)	PNC inhibitor -104.1, ALDH1A1 block inconclusive
C=CCSc1nc2c(c(=O)[nH]c(=O)n2C)n1CC	PNC inhibitor inconclusive, ALDH1A1 block 14µM, HPGD block 14µM
Cn1c(CN2CCCCC2)nc2cc(NS(=O)(=O)c3ccc(Cl)cc3)ccc21	none
CC(C)(C)n1nnnc1C(c1cccs1)N(Cc1ccc(Cl)cc1)CC1CCCO1 (stereo not drawn)	ALDH1A1 block inconclusive
CCN(CC(=O)Nc1ccc2c(c1)OCCO2)c1nc(-c2cccnc2)nc2ccccc12	none
CCc1nnc(NC(=O)C2CCN(c3cnccn3)CC2)s1	PNC inhibitor inconclusive, ALDH1A1 block inconclusive
CCC(C)NS(=O)(=O)c1ccc(OCC(=O)Nc2ccc(F)cc2F)cc1 (stereo not drawn)	none
COC(=O)c1ccc(NS(=O)(=O)N(C)C)cc1	HPGD block inconclusive
COc1cc(-c2cc(=O)c3c(O)c(OC)c(OC)c(O)c3o2)ccc1O	ALDH1A1 block 28µM (no result: PNC inhibitor, HPGD block)
CO[C@H]1COC(=O)CCC[C@H](C)[C@@H](OC)COC(=O)C/C=C\[C@@H]1C	none (no result: PNC inhibitor, HPGD block)
Cn1c(OCc2ccco2)nc2c1c(=O)n(Cc1ccc(Cl)c(Cl)c1)c(=O)n2C	ALDH1A1 block 25µM
CN(C)/C=C/C(=O)Oc1ccc(Cl)cc1Cl	none (no result: PNC inhibitor, HPGD block)
CCCCNC(C(=O)Nc1ccc([N+](=O)[O-])cc1Br)c1ccccc1 (stereo not drawn)	PNC inhibitor -118.2, ALDH1A1 block inconclusive
O=C(C1CCN(S(=O)(=O)N2CCCC2)CC1)N1CCCCC1	none
CCOC(=O)c1c(Nc2nc(C)c(C(=O)NC)s2)sc(C)c1C	PNC inhibitor -82
CCOC(=O)c1ccc(CSc2nnc(N)s2)cc1	none
c1ccc(-c2[nH]ncc2CN2CCN(Cc3ccc4c(c3)OCO4)CC2)cc1	none (no result: PNC inhibitor, HPGD block)
S=c1nc[nH]c2c1sc1nc(N3CCOCC3)c3c(c12)CCCC3	ALDH1A1 block 1.4µM (no result: PNC inhibitor, HPGD block)
Cc1c(Cl)ccc2c1NC(=O)C21NC(CCC(N)=O)[C@H]2C(=O)N(c3ccc(Cl)cc3)C(=O)[C@H]21 (stereo partly drawn)	ALDH1A1 block 8.91µM
O=C(c1cc(Br)ccc1O)c1cc(Br)ccc1O	HPGD block 2.82µM (no result: PNC inhibitor)
COc1ccc(C2C(C(=O)O)CC(=O)N2c2ccc(OC)cc2)cc1 (stereo not drawn)	none
O=C(NCc1ccco1)c1cc2nc(C3CC3)cc(C(F)(F)F)n2n1	ALDH1A1 block inconclusive, HPGD block 18µM
COc1ccc(-n2nc3c(c2NC(=O)C24CC5CC(CC(C5)C2)C4)CS(=O)C3)cc1 (stereo not drawn)	ALDH1A1 block 2.82µM
CC1CCc2nn(CC(=O)NCCN3CCOCC3)cc2C1 (stereo not drawn)	PNC inhibitor -82
NC1=NC(c2ccc(F)cc2)n2c(nc3ccccc32)N1 (stereo not drawn)	none
CCC1=C2CC[C@H]3C(=O)N(CC)C(=O)[C@H]3[C@H]2[C@@]2(C)C(=NCC(=O)OC)OC(=O)N2C1=O	none (no result: PNC inhibitor)
O=Cc1cnc(N2CCN(c3ccccc3)CC2)s1	ALDH1A1 block 3.98µM (no result: PNC inhibitor, HPGD block)
O=C(O)[C@H](Cc1c[nH]c2ccccc12)N1C(=O)c2ccccc2C1=O	none (no result: PNC inhibitor)
O=C[C@@H]1CCCN1C(=O)[C@@H]1CCCN1C(=O)OCc1ccccc1	ALDH1A1 block 7.94µM (no result: PNC inhibitor, HPGD block)
CC(C)Cc1nnc(NC(=O)CSc2ccccn2)s1	PNC inhibitor inconclusive, ALDH1A1 block inconclusive
O=C(Nc1cccc(-c2cn3c(n2)SCC3)c1)c1ccc(Br)o1	ALDH1A1 block 16µM (no result: PNC inhibitor, HPGD block)
O=C(c1ccc2c(=O)n(-c3ccccc3)c(=O)[nH]c2c1)N1CCN(c2ccc(F)cc2)CC1	none
Cc1nnc(NC(=O)c2sc3ccccc3c2Cl)s1	none
CC(=O)Nc1cccc(NC(=O)c2cc3ccccc3o2)c1	none
Cc1c(C(=O)Nc2ccc3c(c2)OCO3)sc2ncn(CC(=O)N3CC(C)CC(C)C3)c(=O)c12 (stereo not drawn)	none
N=c1ccn(Cc2ccc(Cl)cc2)cc1	PNC inhibitor inconclusive, ALDH1A1 block 25.1µM
FC(F)(F)c1cnc(-c2cnc(-c3ccccn3)nc2)c(Cl)c1	none (no result: PNC inhibitor, HPGD block)
CN1CCCC2(CCN(C(=O)c3cccn3C)CC2)C1	none (no result: PNC inhibitor)
CN(Cc1ccco1)c1nc(-c2ccccc2Cl)nc2ccccc12	none (no result: PNC inhibitor)
CCOC(=O)C(=O)Nc1ccc(OCc2ccccc2)cc1	ALDH1A1 block 25µM (no result: PNC inhibitor, HPGD block)
Cc1csc(-c2cnn(-c3ccccc3)c2NC(=O)c2ccc(C(F)(F)F)cc2)n1	PNC inhibitor inconclusive, HPGD block inconclusive
COc1cc(Nc2ncnc(N)n2)cc(OC)c1OC	none (no result: PNC inhibitor, HPGD block)
O=C(NCc1ccco1)c1cc(-c2ccccn2)nc2ccccc12	none
CCN(CC)c1ccc(/C=c2/sc3nnc(-c4ccccc4C)n3c2=O)cc1	none
CCCOC(=O)C1[C@H]2C(=O)N(CC3CCCO3)C[C@]23C=C[C@H]1O3 (stereo partly drawn)	none
CC(C)CC(N=Cc1c(O)c2ccccc2oc1=O)C(=O)O (stereo not drawn)	ALDH1A1 block 14µM (no result: PNC inhibitor, HPGD block)
O=C(CSCc1ccccc1)Nc1ccc(F)cc1F	ALDH1A1 block 23.8µM (no result: PNC inhibitor, HPGD block)
Cc1cc(O)c(/C=N/Nc2ccc(Cl)cc2)c(=O)o1	none
Cc1cc(NCc2ccccc2)n2ncnc2n1	none (no result: PNC inhibitor, HPGD block)
C1=C(CCNc2ncnc3c2[nH]c2ccccc23)CCCC1	PNC inhibitor inconclusive, ALDH1A1 block inconclusive
Cc1c(O)c2cccnc2[nH]c1=O	none
Cn1c(=O)[nH]c(=O)c2c1nc(SCC(O)CO)n2Cc1ccccc1Cl (stereo not drawn)	ALDH1A1 block 14µM
